# High-throughput results (PubChem)
# Shn3 3UTR inh = Schnurri-3 reporter inhibition in Clone20 osteoblasts; Clone20 osteoblast Shn3 3'UTR firefly luciferase, 24 h; inhibition, % at 12.5 µM; actives 0.52% (n = 360,000); AID 588674;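 active = mean inhibition of at least 75% with every replicate also reaching 75%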;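 note: 0% = median of neutral control wells and 100% = pilot-screen positive control compound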
# MITF TRPM1 inh = reduces MITF-dependent TRPM1 promoter luciferase signal; AID 488899; actives 0.83% (n = 330,000); inhibition, % at 12.5 µM; SK-MEL-5 TRPM1 promoter luciferase, 24 h;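 active = mean inhibition across replicates of 60% or more, whatever share of single replicates reaches that level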
# Peg3 prom inh-1 = inhibitors of Peg3 promoter; actives 1.7% (n = 360,000); HeLa PEG-Prom luciferase reporter, luminescence, overnight; inhibition, % at 20 µM; AID 588405;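 active = inhibition of at least 50% at 20 µM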
# CF NFkB inh = blocks PAF-induced NF-kB reporter in cystic fibrosis cells; KKLEB NF-kB-GFP reporter, GFP fluorescence overnight; inhibition, % at 5 µM; actives 0.86% (n = 360,000);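 active = at least 50% inhibition at 5 µM, scaled per plate between neutral and stimulator controls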;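 note: PAF is a Pseudomonas aeruginosa culture filtrate used as stimulus; plate controls were PAF-stimulated DMSO wells for no effect and unstimulated DMSO wells for full effect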
# KKLEB tox = CF airway cell cytotoxicity counter-screen. actives 0.36% (n = 360,000). KKLEB CF airway cells viability, ATPlite luminescence, overnight; stronger effect = lower value; cells stimulated with P. aeruginosa culture filtrate. activity change (cytotoxicity), % at 5 µM;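 active = corrected activity change at or below -50% at 5 µM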
# HIF-2a block = HIF-2a inhibition. 786-0 RCC cells HIF-2a reporter, luciferase luminescence, overnight. inhibition, % at 18.8 µM. actives 0.72% (n = 360,000). AID 624352;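 active = inhibition of the luminescence signal of 40% or more relative to plate controls, in a single-dose primary screen at 18.75 µM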
# Peg3 prom inh-2 = confirmation of Peg3 promoter inhibitors; shares compounds with Peg3 prom inh-1; HeLa PEG-Prom luciferase reporter, luminescence, overnight; inhibition, % at 20 µM; actives 84% (n = 1,300); AID 602417;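 active = at 20 µM dose, 40% or more inhibition averaged across four replicates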
# Active calls of the source: *; / = no result given. Rows were chosen to be rich in hits. Some 2.8% of all compounds tested hit in one or more screens of this group.
SMILES,Shn3 3UTR inh,MITF TRPM1 inh,Peg3 prom inh-1,CF NFkB inh,KKLEB tox,HIF-2a block,Peg3 prom inh-2
CN(C)CCCN1c2ccc([N+](=O)[O-])cc2CCc2cc([N+](=O)[O-])ccc21,-18,-7,-13,10,-15,-9,/
CC1=NN(c2nc(-c3ccc(C)cc3)cs2)C(=O)C1N=Nc1ccc(C(N)=O)cc1 (stereo not given),66,102*,102*,76*,-66*,7,30
CCN(CC)c1ncnc2c1ncn2[C@H]1CN(Cc2ccc(F)cc2)C[C@@H](CO)O1,7,/,14,-4,16,23,/
CCn1c(SCC(=O)c2cc(OC)ccc2OC)nnc1C(C)C,-10,-13,3,-9,3,5,/
CCOC(=O)c1cccc(Nc2nc(-c3cccnc3)nc3ccccc23)c1,25,20,63*,12,-14,-8,90*
CCn1cc(C(=O)NCCC(C)C)c(=O)c2cc(F)c(N3CCN(C(=O)c4ccco4)CC3)cc21,-7,17,64*,7,-17,12,49*
CC(C)(C)c1ccc(CN2N=Nc3ccccc3S2(=O)=O)cc1,14,1,94*,47,-22,3,55*
O=C(N/N=C\c1ccc(-c2ccccc2[N+](=O)[O-])o1)C1COc2ccccc2O1 (stereo not given),-23,21,-6,7,-16,0,/
Cc1ccccc1NC(=O)CON=C(N)c1ccccc1,-13,-11,-17,-3,18,-12,/
Oc1ccc(NC(=S)N=Nc2c(O)[nH]c3ccc(Br)cc23)cc1,-3,40,40,44,-16,4,/
COc1cc(/C=C2/SC(=Nc3ccc(O)cc3)NC2=O)cc(OC)c1O,10,7,18,-12,-13,26,/
O=C(Nc1ccc(Cl)cc1)c1csc(-c2ccncc2)n1,11,4,-56,-19,25,-78,/
CC1=C(CC[C@@H](C)CO)OC2CC3C4CCC5CC(O)CCC5(C)C4CC(=O)C3(C)C12 (stereo not given in full),19,/,65*,-7,-17,-31,58*
CC(NC(=O)CCNC(=O)c1ccc(Br)cc1)c1ccc(-n2ccnc2)cc1 (stereo not given),-33,3,11,2,-7,5,/
CCOC(=O)c1ccc(NC(=O)C2CCCN(S(=O)(=O)c3ccc(F)cc3)C2)cc1 (stereo not given),20,22,74*,-14,7,19,56*
COc1ccc2cc(-c3ccccc3)ncc2c1,-49,-36,-308,-42,-23,-187,/
COc1ccccc1NC(=S)NC1CCCCCCCCCCC1,10,4,55*,16,-17,22,91*
COc1cccc(C(O)c2ncc(-c3ccc(C(F)(F)F)cc3)[nH]2)c1 (stereo not given),-20,/,13,-21,-1,-3,/
CCCCCCCn1c(=N)n(CC(O)c2ccco2)c2ccccc21 (stereo not given),45,29,80*,5,-2,0,91*
Cc1cc(C)c2sc(N(CCCN(C)C)C(=O)c3ccc(S(=O)(=O)N(C)C4CCCCC4)cc3)nc2c1,1,90*,107*,42,-14,-9,98*
CCN1CCN(CCNC(=O)c2ccc(/C=C3\Sc4ccccc4N(Cc4ccccc4F)C3=O)cc2)CC1,-3,5,109*,-6,-30,-3,99*
COc1ccc(N2C(=O)CC(Cc3ccccc3)C2=O)cc1 (stereo not given),-5,-7,-6,5,-6,2,/
COc1cccc(CN2CCNC(=O)C2CC(=O)NCCc2nc(C)c(C)s2)c1OC (stereo not given),-5,8,15,-6,-14,10,/
N#CCCN(C(=O)COC(=O)c1nc(Cl)ccc1Cl)c1ccccc1,4,0,-4,12,-5,4,/
CCOc1ccc(OCc2cccc(C(=O)O)c2)cc1,89*,93*,100*,-2,-18,89*,96*
SMILES,Shn3 3UTR inh,MITF TRPM1 inh,Peg3 prom inh-1,CF NFkB inh,KKLEB tox,HIF-2a block,Peg3 prom inh-2
COc1ccc(OC)c(NC(=O)c2cc3c(Cl)nc4ccccc4c3s2)c1,6,8,65*,18,-26,6,20
COc1ccc(C(=O)/C=C/c2ccc(OCc3ccccc3)cc2)cc1CSCC(=O)O,10,6,25,39,-26,2,/
COc1ccc2nc(C)cc(SCC(=O)N/N=C/c3c(OC)ccc4ccccc34)c2c1,0,13,63*,-5,-13,4,20
O=C(Nc1cccc(C(=O)N2CCOCC2)c1)c1ccccc1Cl,25,-2,5,-4,4,17,/
O=C1N=C(N2CCOCC2)S/C1=C\c1ccc(-c2ccccc2Cl)o1,-4,-9,55*,-6,4,-8,18
Cc1c(C)c2ccc(OCC(=O)Nc3ccccn3)c(C)c2oc1=O,94*,87*,93*,1,-90*,78*,84*
COc1cc(OC)cc(C(=O)Nc2nc(CC(=O)NCc3ccc(F)cc3)cs2)c1,4,8,32,12,-11,2,/
CC(Oc1ccc2c(-c3ccccc3)cc(=O)oc2c1)C(=O)NCC(O)c1ccccc1 (stereo not given),16,12,10,5,-7,18,/
CCC(C)Sc1ccc(-c2nc3ccccn3c2NCc2ccccc2)cc1OC (stereo not given),-38,6,93*,18,-6,-292,97*
COc1ccc(-c2nc3c(c(SCC(=O)N4CCOCC4)n2)Cc2c(CO)cnc(C)c2O3)cc1,10,5,54*,7,1,2,40*
COc1ccc(S(=O)(=O)N(CC(=O)NCc2cccnc2)c2ccc(C)cc2)cc1OC,17,-1,10,-2,7,6,/
Cc1nn(-c2ccccc2)c2c1C(c1ccc([N+](=O)[O-])cc1)N1C(=N2)C(=O)Nc2ccccc21 (stereo not given),-3,-1,53*,12,-9,2,50*
Cc1ccc(C(=O)Nc2cc3ccccc3oc2=O)cc1,81,91*,90*,18,-46,49*,62*
NNC(=O)C1CCN(S(=O)(=O)c2ccc(Cl)cc2)CC1,5,-6,3,-12,6,10,/
C#CCSc1nnc(-c2ccc([N+](=O)[O-])cc2)o1,-19,-18,-114,-12,4,-201,/
COc1cccc(CNC(=O)C(CC(C)C)NC(=O)c2ccccc2C)c1 (stereo not given),7,-18,10,-1,7,9,/
CC(C)CC(N)c1csc(NC(=O)Nc2ccccc2C(C)(C)C)n1 (stereo not given),5,/,67*,-12,-12,-5,91*
CN(C(=O)COC(=O)/C=C/c1cccc([N+](=O)[O-])c1)C1CCS(=O)(=O)C1 (stereo not given),-5,26,51*,9,-4,40,62*
Cc1cc(C)c(NC(=O)CSc2nc3ccc(NC(=O)CSc4nnnn4-c4ccccc4)cc3s2)c(C)c1,-1,16,84*,71*,-67*,10,13
